Measurements reported in PubChem BioAssay (Tox21).
Results filed as inconclusive are left out. Active and inactive are the calls of the source. Unless noted, calls come from the whole dose curve.

Legend:
[1] = Nuclear factor erythroid 2-related factor 2/antioxidant responsive element (Nrf2/ARE) small molecule agonists: luciferase reporter gene qHTS assay in human keratinocytes (AID 1919969); note: nearly all actives have a fitted effect of over 35% in size; note: potency is the fitted concentration of half-maximal effect
[2] = molecular target: Gonadotropin-releasing hormone receptor (Homo sapiens) (UniProt P30968); experiment: Human gonadotropin-releasing hormone receptor (GnRHR) small molecule agonists, calcium flux assay in GnRHR-HEK293 cells (AID 1920063); note: nearly all actives have a fitted effect of over 35% in size
Outline: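 Tox21-format agonist screen using human GnRHR-expressing HEK293 cells and a fluorescent calcium dye; kinetic 3-min fluorescence reading after compound addition, 15-point concentration series run in triplicate.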

[3] = molecular target: KiSS-1 receptor (Homo sapiens) (UniProt Q969F8); experiment: Human kisspeptin (KISS1R) small molecule agonists, calcium flux assay in KISS1R-HEK293 cells (AID 1920064; active = well fitted activation curve with a large enough effect in the repeat runs)
Outline: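 Intracellular calcium mobilization in KISS1R-HEK293 cells was recorded by fluorescence (Ex/Em 480/540) for 3 min following compound addition to cells pre-loaded 1 h with calcium dye.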

[4] = G protein-coupled receptor (GPCR) small molecule agonists, calcium flux assay: HEK293 wild type cell line counter screen (AID 1920065)
Outline: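 In this agonist-mode screen, ATP is the positive control and DMSO the vehicle. Cells grow 18 h before a 1 h dye incubation at 37 C; signal is taken at Ex/Em 480/540 over 3 min.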

[5] = p53 small molecule agonists, cell-based qHTS assay with human liver microsomes (AID 1963577);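 note: p53 response element beta-lactamase reporter cells with liver microsomes plus NADPH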
Outline: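 With metabolic activation: human liver microsomes (0.5 mg/mL final) plus NADPH (0.5 mg/mL final) added alongside compounds to p53RE-bla cells; 16 h 37 C exposure; beta-lactamase read by LiveBLAzer fluorescence.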

[6] = p53 small molecule agonists, cell-based qHTS assay with rat liver microsomes (AID 1963578)
Outline: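 Metabolic activation by rat liver microsomes and NADPH, each 0.5 mg/mL final, added right after compounds to p53RE-bla reporter cells (4,000/well, plated 5 h earlier). 16 h at 37 C, then LiveBLAzer substrate for 2 h at room temperature in the dark; fluorescence read-out.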

[7] = p53 small molecule agonists, cell-based qHTS assay with human liver microsomes: qHTS cell viability counter screen (AID 1963579); note: nearly all actives have a fitted effect of over 45% in size
Outline: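 Metabolic activation used human liver microsomes and NADPH, both 0.5 mg/mL final, over 16 hours at 37 C on p53RE-bla cells (4,000/well). Cytotoxicity measured by CellTiter-Glo luminescence, 30 min at room temperature.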

[8] = p53 small molecule agonists, cell-based qHTS assay with rat liver microsomes: qHTS cell viability counter screen (AID 1963580); note: nearly all actives have a fitted effect of over 45% in size
Outline: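 p53RE-bla HCT-116 cells were exposed 16 h at 37 C to compounds with rat liver microsomes (0.5 mg/mL) and NADPH (0.5 mg/mL). Viability was measured in the same wells as ATP content by CellTiter-Glo luminescence.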

[9] = p53 small molecule agonists, cell-based qHTS assay (AID 1963582; active = well fitted activation curve with a large enough effect in the signal ratio in the repeat runs, not every such curve was filed as active; the % refers to the signal ratio)
Outline: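 Agonist activity was scored from beta-lactamase FRET fluorescence in p53RE-bla cells treated 16 h at 37 C with compounds in DMSO, substrate incubation being 2 h at room temperature.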

[10] = molecular target: 5-hydroxytryptamine receptor 2A (Homo sapiens) (UniProt P28223); experiment: 5-hydroxytryptamine receptor 2A (HTR2A) small molecule agonists, cell-based qHTS assay (AID 1963587); note: nearly all actives have a fitted effect of over 30% in size
Outline: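 CHO cells stably expressing human HTR2A, plated 18 h, loaded with calcium dye 1 h at 37 C. Agonist mode: compounds added and intracellular calcium fluorescence recorded kinetically for 2 min at 1 sec intervals.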

[11] = molecular target: Muscarinic acetylcholine receptor M1 (Homo sapiens) (UniProt P11229); experiment: Cholinergic receptor muscarinic 1 (CHRM1) small molecule antagonists, cell-based qHTS assay (AID 1963588); note: nearly all actives have a fitted effect of over 40% in size
Outline: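 CHRM1-CHO calcium-flux assay, antagonist mode. Cells were seeded 18 h, dye-loaded 1 h at 37 C and given compound for 5 min at RT, then acetylcholine was added at 50nM. FDSS fluorescence was read 3 min; 15 concentrations, three runs.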

[12] = molecular target: Muscarinic acetylcholine receptor M1 (Homo sapiens) (UniProt P11229); experiment: Cholinergic receptor muscarinic 1 (CHRM1) small molecule agonists, cell-based qHTS assay (AID 1963589); note: nearly all actives have a fitted effect of over 35% in size
Outline: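 Stable CHRM1-CHO cells (human receptor) were incubated 18 h, dye-loaded for 1 h at 37 C and exposed to test compounds for agonist activity, with calcium-dependent fluorescence followed kinetically.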

[13] = cAMP Responsive Elements (CRE) small molecule agonists, cell-based qHTS assay (AID 1963590)
Outline: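 FRET-based beta-lactamase readout (LiveBLAzer B/G, 2 h RT) quantified CRE activation in HEK 293T CRE-bla cells after 3 h treatment with DMSO-dissolved compounds.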

[14] = cAMP Responsive Elements (CRE) small molecule antagonists, cell-based qHTS assay (AID 1963591; active = well fitted inhibition curve with a large enough effect in the signal ratio in the repeat runs, not every such curve was filed as active; the % refers to the signal ratio)
Outline: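 qHTS in CRE-bla HEK 293T cells: compound in DMSO, then 0.25 uM NKH477 (final), 3 h at 37 °C/5% CO2; beta-lactamase FRET read-out after 2 h substrate incubation.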

[15] = molecular target: Beta-2 adrenergic receptor (Homo sapiens) (UniProt P07550); experiment: Adrenergic beta2 receptor (ADRB2) small molecule antagonists, cell-based qHTS assay (AID 1963592); note: series mostly up to about 92 µM; nearly all actives have a fitted effect of over 50% in size
Outline: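 Cells (CHO, stable ADRB2 overexpression) incubated 18-20hr at 37C; compounds added from DMSO; agonist mix (1nM isoproterenol, 100uM IBMX, 25uM Ro-20-1724) added; 0.5hr RT; d2-cAMP and anti-cAMP-cryptate added; 1hr RT; 665/615 nm read.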

[16] = molecular target: Beta-2 adrenergic receptor (Homo sapiens) (UniProt P07550); experiment: Adrenergic beta2 receptor (ADRB2) small molecule agonists, cell-based qHTS assay (AID 1963593);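 note: CHO cells stably overexpressing human ADRB2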
Outline: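 CHO cells stably over-expressing ADRB2 were plated overnight at 37C, then dosed with compounds plus a stimulation mix containing 100uM IBMX and 25uM Ro-20-1724 for 0.5hr at room temperature. cAMP was measured by HTRF competition, 1hr.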

[17] = molecular target: D(2) dopamine receptor (Homo sapiens) (UniProt P14416); experiment: Dopamine D2 receptor (DRD2) small molecule agonists, cell-based qHTS assay (AID 1963594); note: nearly all actives have a fitted effect of over 35% in size
Outline: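 HEK293 cells stably expressing human DRD2, pre-treated with PDE inhibitor Ro20-1724 (0.1 mM final) and compound 10 min at room temperature, then stimulated with NKH477 (200nM […]) for 30 min. cAMP read by HTRF (665/620 nm).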

[18] = molecular target: D(2) dopamine receptor (Homo sapiens) (UniProt P14416); experiment: Dopamine D2 receptor (DRD2) small molecule antagonists, cell-based qHTS assay (AID 1963595; active = well fitted inhibition curve with a large enough effect in the signal ratio in the repeat runs, with a control signal flat; the % refers to the signal ratio)
Outline: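 Readout: HTRF cAMP, cAMP-d2 competing with cellular cAMP for anti-cAMP cryptate, read after 1 h. Cells: DRD2-HEK293. Conditions: 0.1 mM Ro20-1724, 12 nM quinpirole, 200 nM NKH477, 30 min RT.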

[19] = p53 small molecule agonists, cell-based qHTS assay: qHTS cell viability counter screen (AID 1963581); note: nearly all actives have a fitted effect of over 45% in size
Outline: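 Compounds are pinned onto HCT-116 p53RE-bla cells and left 16 h at 37 C. Following the reporter FRET read, ATP is quantified by CellTiter-Glo luminescence after 30 min at room temperature.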

[20] = molecular target: 5-hydroxytryptamine receptor 2A (Homo sapiens) (UniProt P28223); experiment: 5-hydroxytryptamine receptor 2A (HTR2A) small molecule antagonists, cell-based qHTS assay (AID 1963586); note: nearly all actives have a fitted effect of over 45% in size
Outline: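 Antagonist-mode intracellular calcium assay: DOI (4 nM) added after 5 min compound pre-incubation at room temperature to dye-loaded HTR2A-CHO cells. Fluorescence followed for 3 min, sampled every second.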

Measured: Potency

Sequence of Beta-2 adrenergic receptor (Homo sapiens) (P07550 whole entry, looked up): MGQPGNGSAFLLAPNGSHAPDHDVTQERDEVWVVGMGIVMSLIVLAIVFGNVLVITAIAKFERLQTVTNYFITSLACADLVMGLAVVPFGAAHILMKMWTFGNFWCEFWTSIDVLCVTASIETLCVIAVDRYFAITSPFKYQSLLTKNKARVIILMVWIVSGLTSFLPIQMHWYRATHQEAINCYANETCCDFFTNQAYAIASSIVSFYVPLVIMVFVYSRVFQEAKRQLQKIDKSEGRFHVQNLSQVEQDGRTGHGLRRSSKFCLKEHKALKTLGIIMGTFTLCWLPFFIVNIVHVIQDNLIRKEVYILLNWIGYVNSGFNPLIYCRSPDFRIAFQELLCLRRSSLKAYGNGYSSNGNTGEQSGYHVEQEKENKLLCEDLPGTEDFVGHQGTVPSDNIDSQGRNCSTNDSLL
Sequence of Gonadotropin-releasing hormone receptor (Homo sapiens) (P30968 whole entry, looked up): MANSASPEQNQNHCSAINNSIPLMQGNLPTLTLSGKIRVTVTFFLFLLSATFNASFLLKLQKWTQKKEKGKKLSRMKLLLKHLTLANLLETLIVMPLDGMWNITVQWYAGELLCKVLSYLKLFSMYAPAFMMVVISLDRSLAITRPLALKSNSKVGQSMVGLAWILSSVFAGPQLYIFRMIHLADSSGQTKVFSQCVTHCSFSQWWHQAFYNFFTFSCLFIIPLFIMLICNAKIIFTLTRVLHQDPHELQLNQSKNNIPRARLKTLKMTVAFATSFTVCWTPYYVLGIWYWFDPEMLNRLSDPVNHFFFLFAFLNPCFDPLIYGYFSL
Sequence of 5-hydroxytryptamine receptor 2A (Homo sapiens) (P28223 whole entry, looked up): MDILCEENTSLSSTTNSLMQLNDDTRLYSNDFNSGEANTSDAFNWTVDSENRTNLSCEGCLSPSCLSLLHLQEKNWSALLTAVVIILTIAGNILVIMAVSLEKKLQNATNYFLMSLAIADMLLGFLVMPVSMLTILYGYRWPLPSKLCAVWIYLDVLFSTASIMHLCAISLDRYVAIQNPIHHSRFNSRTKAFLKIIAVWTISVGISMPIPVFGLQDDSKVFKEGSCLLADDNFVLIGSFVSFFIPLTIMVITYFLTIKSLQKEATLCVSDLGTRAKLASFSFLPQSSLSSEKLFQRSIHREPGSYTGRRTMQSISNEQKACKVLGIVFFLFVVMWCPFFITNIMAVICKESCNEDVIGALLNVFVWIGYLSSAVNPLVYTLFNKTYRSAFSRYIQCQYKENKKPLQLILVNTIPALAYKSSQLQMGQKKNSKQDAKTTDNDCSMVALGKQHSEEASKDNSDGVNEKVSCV
Sequence of D(2) dopamine receptor (Homo sapiens) (P14416 whole entry, looked up): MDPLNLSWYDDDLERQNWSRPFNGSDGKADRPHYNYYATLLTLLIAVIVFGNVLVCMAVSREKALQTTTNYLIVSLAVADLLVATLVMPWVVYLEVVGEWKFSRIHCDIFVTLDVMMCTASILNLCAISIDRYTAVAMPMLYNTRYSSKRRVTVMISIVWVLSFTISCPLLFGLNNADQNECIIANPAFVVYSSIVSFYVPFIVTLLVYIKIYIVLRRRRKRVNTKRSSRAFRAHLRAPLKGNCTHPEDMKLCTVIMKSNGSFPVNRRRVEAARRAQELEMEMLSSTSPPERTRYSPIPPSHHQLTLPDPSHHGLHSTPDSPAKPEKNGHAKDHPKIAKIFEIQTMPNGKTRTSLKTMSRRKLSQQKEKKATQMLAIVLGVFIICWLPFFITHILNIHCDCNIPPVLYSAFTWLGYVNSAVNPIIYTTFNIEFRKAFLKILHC
Sequence of Muscarinic acetylcholine receptor M1 (Homo sapiens) (P11229 whole entry, looked up): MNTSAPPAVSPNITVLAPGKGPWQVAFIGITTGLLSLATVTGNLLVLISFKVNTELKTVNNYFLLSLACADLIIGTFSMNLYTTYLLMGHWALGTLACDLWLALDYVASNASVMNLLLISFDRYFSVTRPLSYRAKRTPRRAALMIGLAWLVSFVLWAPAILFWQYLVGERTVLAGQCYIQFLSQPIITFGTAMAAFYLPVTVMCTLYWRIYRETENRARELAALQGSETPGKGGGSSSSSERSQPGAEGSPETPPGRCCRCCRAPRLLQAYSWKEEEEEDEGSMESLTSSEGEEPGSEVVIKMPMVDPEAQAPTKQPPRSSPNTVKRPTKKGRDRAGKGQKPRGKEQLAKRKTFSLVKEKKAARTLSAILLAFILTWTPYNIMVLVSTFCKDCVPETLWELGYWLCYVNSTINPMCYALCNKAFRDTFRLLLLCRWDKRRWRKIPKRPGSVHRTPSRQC
Sequence of KiSS-1 receptor (Homo sapiens) (Q969F8 whole entry, looked up): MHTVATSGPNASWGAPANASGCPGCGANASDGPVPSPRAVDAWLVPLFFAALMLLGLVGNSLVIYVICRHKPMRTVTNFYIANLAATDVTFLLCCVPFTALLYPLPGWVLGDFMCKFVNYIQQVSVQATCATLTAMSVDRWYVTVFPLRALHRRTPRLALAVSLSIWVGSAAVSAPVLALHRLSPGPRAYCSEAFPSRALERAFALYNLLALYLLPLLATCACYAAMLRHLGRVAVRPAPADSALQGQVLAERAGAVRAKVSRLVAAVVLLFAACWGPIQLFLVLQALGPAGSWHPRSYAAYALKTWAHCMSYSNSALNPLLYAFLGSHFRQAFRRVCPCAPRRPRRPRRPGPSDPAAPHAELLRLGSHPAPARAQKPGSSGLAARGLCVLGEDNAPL

Cc1nc2ccccc2s1
not listed: [19] | [20]
inactive: all other assays above

O=C(O)c1cc2ccccc2nc1C(=O)O
active: [1] 17.2 µM
not listed: [9] | [16]
inactive: all other assays above

CCC(N)(CO)CO
not listed: [9] | [13] | [16]
inactive: all other assays above

CCCOCCOCCOCCO
not listed: [3]
inactive: all other assays above

CCCCCCCCS
not listed: [1] | [5] | [16]
inactive: all other assays above
